The record followed here is PubChem BioAssay AID504834 (National Center for Advancing Translational Sciences (NCATS), 2011).

Molecules are shown by their SMILES. The whole screen tested about 320,000 compounds, of which about 22,000 (6.9%) were called active. Not shown: some 27% with an inconclusive outcome. Calls follow the shape of the dose curve; as a rule, active = well fitted inhibition curve with a large enough effect; inconclusive = small, poorly fitted or top-dose-only effect, or another doubt; inactive = no such curve, though single readings can be large or run the other way. What follows is part of a selection rich in actives, with near analogues and random picks from the rest. Entries that show only a call come without a potency. Where a SMILES comes first, the peptide text is derived from it. [ ]: non-standard residue; d: D form. The star is where a group is joined. ξ: configuration not given here. Cbz = O=C(OCc1ccccc1)*; ξL = CC(C)CC(N)C(=O)O; ξP = O=C(O)C1CCCN1
Potency is read from the fitted curve at half-maximal effect.

A short description of the experiment: Primary qHTS for delayed death inhibitors of the malarial parasite plastid, 96 hour incubation. The conditions noted are these: P. falciparum luciferase reporter growth; series mostly up to 28.7 µM. A digest of the protocol: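 Infected RBCs, 2% Hct / 0.05% parasitemia final; luciferase-reporter P. falciparum; cpd 96 h, 37 C, 5% CO2; luciferase detection reagent; luminescence.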
In the case of `CN1CCN(Cc2c(C(=O)N3CCc4ccccc4C3)nc3ccc(Cl)cn23)CC1`, the Potency result was “inactive”. Same read-out and setting: the result for `O=C(Nc1cccc([N+](=O)[O-])c1)N1CCc2ccccc2C1` reads “inactive”; that for `CC1(C)CC(N2CCN(C(c3ccccc3)c3ccccc3)CC2)=CC(=[N+]2CCCCC2)C1`, 0.415 µM (active).

As for `CCCCN(C)CCC(=O)Nc1ccc(Cl)cc1`, the Potency entry is “inactive”.

For `CCCCC(=O)N/N=C(\C)CC(=O)Nc1cc(Cl)ccc1OC`, the Potency entry was “inactive”.

With `CCNC(=S)N(CCN(CC)CC)Cc1cc2cc3c(cc2[nH]c1=O)OCCO3`, the Potency entry was “inactive”. Turning to `CCC(=O)N1CCCc2ccccc21`, the Potency entry is “inactive”.

With `COc1ccc(-c2ccc(OC(=O)NC3CCS(=O)(=O)C3)cc2)cc1` (stereo not given), the Potency entry was “inactive”. As to `Cc1nc(C)c(C(=O)N(c2ccc(C)c(C)c2)C(C(=O)NCc2ccco2)c2ccccc2)s1` (stereo not given), the Potency is 10.4 µM (active). Regarding `O=C(Nc1nc(-c2ccncc2)cs1)C1COc2ccccc2O1` (stereo not given), the Potency entry is “inactive”.

As for `Cc1occc1C(=O)N1CCCc2ccccc21`, the Potency is 10.4 µM (active). On the same count and under the same terms, the entry for `COc1ccc2oc(=O)c(C(=O)N3CCCc4ccccc43)cc2c1` is “inactive”; for `CCOC(=O)c1csc(NC(=O)Nc2cccc(OC)c2)n1` it is “inactive”; for `O=C(CC1C(=O)NCCN1CC(c1ccccc1)c1ccccc1)NCC1CCOCC1` (stereo not given) it is “inactive”. On to `CN(Cc1c(F)cccc1Cl)S(=O)(=O)c1cccs1`, for which the Potency entry is “inactive”. Still for that read-out and setting: the result for `COc1ccc(OC)c(CCNC(=O)c2nn(C)c3c2CS(=O)(=O)c2ccccc2-3)c1` reads “inactive”. On the same count and under the same terms, the result for `Cc1cc2c(cc1C)N(Cc1ccccc1)C1=NCCCN12` reads 7.38 µM (active); that for `O=C1/C(=C/c2coc3ccc(O)cc3c2=O)SC(=S)N1c1ccccc1`, “inactive”; that for `COc1ccc(C(=O)NCC2CCCCC2)cc1S(=O)(=O)N1CCCC1`, “inactive”. Same read-out and setting: the entry for `COc1cccc(NC(=O)CSc2nnc(-c3cccnc3)o2)c1` is “inactive”; for `O=C(/C=C/c1cccc([N+](=O)[O-])c1)N1CCN(Cc2ccccc2)CC1` it is “inactive”; for `COC(=O)c1ccc(/C=C2/C(=O)Oc3ccccc32)cc1` it is “inactive”. Consider `NC(=O)C1CCN(C(=O)c2ccc3c(=O)n(Cc4cccc(Br)c4)c(=S)[nH]c3c2)CC1`, for which the Potency entry is “inactive”.

With `O=[N+]([O-])c1ccc(N/N=C/c2ccccc2)cc1`, the Potency entry is “inactive”.

Consider `CCOc1ccccc1NC(=O)Cc1cccs1`, for which the Potency result was “inactive”. Still for that read-out and setting: the result for `CN(CCO)c1ccc(/C=N/Nc2nncc3ccccc23)cc1` reads “inactive”; that for `O=[N+]([O-])c1ccc2c(c1)C(N1CCOCC1)/C(=C/C1(O)CCCCC1)O2` (stereo not given), 1.65 µM (active). The same measure, in the same setting: the result for `O=C(NC1CCCCC1)c1cc([N+](=O)[O-])ccc1N1CCOCC1` reads “inactive”. `COc1cccc(NC(=O)c2ccc(Cn3cc([N+](=O)[O-])cn3)o2)c1`: the Potency entry is “inactive”. As for `CC(Sc1nnc(COc2ccccc2)n1-c1ccccc1)C(=O)O` (stereo not given), the Potency result was “inactive”.

In the case of `COc1cc(C(=O)NCc2nnc(SCC(=O)c3ccc(Cl)cc3)o2)cc(OC)c1OC`, the Potency entry is “inactive”. `O=C1[C@@H]2C(c3cccnc3)=NO[C@@H]2C(=O)N1c1ccc(Cl)cc1Cl`: the Potency result is “inactive”. The same measure, in the same setting: the result for `C[C@]12CC[C@@H]3c4ccc(O)cc4C[C@@H](CCCCCCCCCS(=O)CCCC(F)(F)C(F)(F)F)C3[C@@H]1CC[C@@H]2O` (stereo not given in full) reads 6.01 µM (active); that for `COc1ccc(C(=O)NCc2nnc(SCC(=O)NC3=NCCS3)n2C)cc1`, “inactive”; that for `COc1ccc(CNC(=O)CCN2C(=O)c3ccccc3C2=O)cc1`, “inactive”.

Consider `COc1ccc(C2NC(=O)C(=O)/C2=C(\O)c2ccc(Cl)cc2)cc1OC` (stereo not given), for which the Potency result is “inactive”.

On to `COC(=O)c1ccc(NC(=O)CSc2nc(N)c(NC(=O)c3ccc(Br)o3)c(=O)[nH]2)cc1`, for which the Potency entry was “inactive”. Same read-out and setting: the entry for `CCCCCNC(=O)C1c2ccccc2Oc2ccccc21` is “inactive”; for `CC1CCC2CCCCC2N1C(=O)c1cc([N+](=O)[O-])cc([N+](=O)[O-])c1` (stereo not given) it is “inactive”; for `COc1ccc(CCc2nnc(CCC(=O)NCc3cnn(-c4ccccc4C)c3)o2)cc1` it is 9.28 µM (active). For the compound `CCOc1ccc(S(=O)(=O)Nc2ccc(OC)nc2)cc1`, the Potency entry was “inactive”. For the compound `CCCCCCC(=O)Nc1nc(C)c(-c2csc(Nc3cccc(OC)c3)n2)s1`, the Potency is 7.38 µM (active). Turning to `O=C(NNc1c2ccccc2nc2ccccc12)c1cc2ccccc2cc1O`, the Potency is 3.7 µM (active). For the compound `Clc1ccc(C[n+]2cc(-c3ccc(Cl)cc3)n3c2CCC3)cc1`, the Potency was 0.37 µM (active). Same read-out and setting: the entry for `O=C(Nc1ccccc1N1CCCCC1)c1ccc2nccnc2c1` is “inactive”; for `COc1ccc(/C(C)=N/N2CCOCC2)c(O)c1` it is “inactive”; for `CC1(C)NC(=O)N(CC(=O)Nc2cc(C(F)(F)F)cc(C(F)(F)F)c2)C1=O` it is “inactive”.

Regarding `CC(C)[C@H](NC(=O)OCc1ccccc1)C(=O)OCc1ccccc1`, the Potency result was “inactive”.

On to `CCCc1cc(=O)oc2cc(OCC(=O)Nc3ccc(CN4CCOCC4)cc3)c(Cl)cc12`, for which the Potency was 10.4 µM (active).

For `COc1ccc(OC)c(-c2csc(NC(=O)COC(=O)C3CC3)n2)c1`, the Potency result is “inactive”. Take `Cc1cccc(NC(=O)Cn2cc(C(=O)c3ccco3)c3ccccc32)c1`: the Potency result was “inactive”.

Regarding `CC1(C)CC(=O)C=C(N2CCCC2)C1`, the Potency entry is “inactive”. Same read-out and setting: the result for `Cc1cccc(-n2ncc(Cl)c(Cl)c2=O)c1` reads “inactive”; that for `Cc1cc(S(=O)(=O)N2CCOCC2)ccc1OCC(=O)Nc1cccc(C(F)(F)F)c1`, “inactive”; that for `C/C(=N\NC(=O)c1cccc([N+](=O)[O-])c1)c1cccnc1`, “inactive”. Same read-out and setting: the result for `CCOC(=O)C(O)(c1ccc(N=Cc2ccccc2O)c(C)c1)C(F)(F)F` (stereo not given) reads “inactive”. Still for that read-out and setting: the figure for `CC1(C)C(C=C(Cl)Cl)C1C(=O)N(Cc1ccc(Cl)cc1)C1CCS(=O)(=O)C1` (stereo not given) is 11.7 µM (active); for `CCOCC(=O)Nc1cc(OC)c(Cl)cc1OC` it is “inactive”.

Turning to `COc1ccc(NC(=O)CC2COc3ccccc3O2)c(OC)c1` (stereo not given), the Potency entry was “inactive”. Consider `Clc1cc(NC2CCCCC2)ncn1`, for which the Potency entry is “inactive”. `CCOc1ccc(C(=O)N(Cc2ccc(N(C)C)cc2)C2CCS(=O)(=O)C2)cc1` (stereo not given): the activity change, negative = inhibition is 17.3% [at 5.75 µM] (inactive).

Turning to `CC1CCN(C(=O)Cn2cc(C(=O)c3ccco3)c3ccccc32)CC1`, the Potency was 10.4 µM (active).

In the case of `CCOc1ccc(C(=O)Nc2ccc(CN3CCOCC3)cc2)cc1Cl`, the Potency entry is “inactive”. Still for that read-out and setting: the entry for `O=C(COc1coc(CN2CCN(c3ccccc3)CC2)cc1=O)Nc1ccccc1F` is “inactive”; for `O=C(NNC(=O)C(O)c1ccccc1)NC1CCCCC1` (stereo not given) it is “inactive”; for `Cc1cccc(C(=O)NCCCN2CCCC2=O)c1` it is “inactive”.

As to `CC(=O)O[C@H]1CC[C@@]2(C)[C@@H](CC[C@@H]3[C@@H]2CC[C@]2(C)[C@@H](C(C)(C)O)C[C@@H]32)C1`, the Potency entry is “inactive”.

Turning to `CC(NCCc1ccc(S(N)(=O)=O)cc1)C(=O)NCc1ccccc1` (stereo not given), the Potency entry was “inactive”. Same read-out and setting: the entry for `CC1(C)O[C@H]2CC(=O)OCC23[C@H]2CC[C@@]4(C)[C@H](c5ccoc5)OC(=O)[C@H]5O[C@]54[C@]2(C)C(=O)C[C@@H]13` (stereo not given in full) is “inactive”; for `CCn1c(SCC(=O)Nc2ccc(OC)c(OC)c2)nnc1-c1c[nH]c2ccccc12` it is 11.7 µM (active). Regarding `O=C1c2ccccc2S(=O)(=O)N1Cc1c(F)cccc1Cl`, the Potency entry was “inactive”. On the same count and under the same terms, the entry for `COc1cc(C(=O)NCC2(c3ccccc3)CCCC2)ccc1OC(C)C` is “inactive”; for `Cc1ccc(C)c(N2CCN(S(=O)(=O)c3c(C)[nH]c(C)c3C(=O)N3CCCC3)CC2)c1` it is “inactive”; for `CCCCC(=O)Nc1nc(C)c(-c2csc(Nc3ccc(Cl)cc3)n2)s1` it is 3.29 µM (active). Same read-out and setting: the result for `CC[C@H](C)C(=O)N[C@H]1CCCN1C(=O)/C=C/c1ccccc1` reads “inactive”; that for `O=C(CCNC(=O)c1ccc([N+](=O)[O-])cc1)NC1CCCCC1`, “inactive”. In the case of `Cc1ccc(C)c(OCCC(=O)OCC(=O)c2ccc3c(c2)NC(=O)CO3)c1`, the Potency entry is “inactive”. Take `Cc1ccc2nc(N3C(=O)C(O)=C(C(=O)c4ccco4)C3c3cccc(O)c3)sc2c1` (stereo not given): the Potency is 9.28 µM (active). With `CC(=O)c1cccc(NC(=O)C2COc3ccccc3O2)c1` (stereo not given), the Potency is 2.62 µM (active).

For `CC(C)(C)C(=O)CN1C2=NCCN2c2ccccc21`, the Potency entry is “inactive”. As to `CCC(CC)c1nnc(NC(=O)C2CCN(C(=O)c3ccco3)CC2)s1`, the Potency result is “inactive”.

Take `O=C(N/N=C/c1cccc(OC(=O)c2ccc([N+](=O)[O-])cc2)c1)c1cccnc1`: the Potency entry was “inactive”. Turning to `Cc1nc(C)c(-c2csc(NCCc3ccccc3)n2)s1`, the Potency result is “inactive”.

As for `CC(C)CC(NC(=O)C1CCCN1C(=O)[C@@H](C)NC(=O)OCc1ccccc1)C(=O)NCC(N)=O` (stereo not given in full) (Cbz-[dA][ξP][ξL]G-NH2), the Potency result was “inactive”. For the compound `NS(=O)(=O)c1cccc(NC(=O)CSc2nc3ccccc3n2-c2ccccc2)c1`, the Potency result is “inactive”. Same read-out and setting: the entry for `O=C(Nc1cccc(S(=O)(=O)NC2=NCCC2)c1)C1CCCCC1` is “inactive”; for `O=C(CSc1nc2ccccc2c(=O)n1-c1ccc(F)cc1)NC1CC1` it is “inactive”. On the same count and under the same terms, the entry for `CN(CCOc1ccc(Br)cc1)CC(=O)Nc1cccc(S(=O)(=O)NC2=NCCC2)c1` is “inactive”. Same read-out and setting: the result for `Cc1cccc(-n2c(SCC(=O)Nc3cccc(S(=O)(=O)NC4=NCCCCC4)c3)nc3ccccc3c2=O)c1C` reads 5.22 µM (active); that for `CCc1ccc(C(=O)OCC(=O)Nc2cccc(S(=O)(=O)NC3=NCCCCC3)c2)cc1`, 10.4 µM (active). Take `COc1ccc(C(C)=O)cc1COc1ccc(Cl)c(C)c1`: the Potency entry is “inactive”.

For the compound `COCCN(C(=O)CSCc1ccc(C)cc1)c1c(N)n(CC(C)C)c(=O)[nH]c1=O`, the Potency entry was “inactive”. Turning to `CC(=O)Nc1ccc(C(=O)/C=C/c2ccc[nH]2)cc1`, the Potency entry is “inactive”. Same read-out and setting: the entry for `Cc1ccccc1OCCC(=O)OCC(=O)NCCc1ccc(S(N)(=O)=O)cc1` is “inactive”; for `Cc1ccc(OCC(=O)Nc2ccc(S(=O)(=O)Nc3ccccn3)cc2)cc1` it is “inactive”. Take `O=C(CS(=O)(=O)c1ccccc1)Nc1ccc(S(=O)(=O)Nc2ccccn2)cc1`: the Potency result was “inactive”. For `Cc1cc(C)cc(OCC(=O)Nc2ccc(S(=O)(=O)Nc3ccccn3)cc2)c1`, the Potency is 1.65 µM (active). Still for that read-out and setting: the entry for `Cc1ncoc1C(=O)NCCC(c1ccccc1)c1ccccc1` is “inactive”; for `CC(Cc1ccccc1)C(=O)N(C)Cc1ccccc1` (stereo not given) it is “inactive”.

For the compound `CC(Cc1ccccc1)NCCC(c1ccccc1)c1ccccc1` (stereo not given), the Potency is 14.7 µM (active).
